Experiment [1] concerns Madurella mycetomatis MM55. As to conditions: 7 days.
The test system of experiment [2] is Madurella mycetomatis MM55. Nature of the experiment: IC90; higher = less potent. The conditions noted are these: 7 days.
For experiment [3], the system named is Madurella mycetomatis MM55. In words: percent growth relative to solvent control; higher = less inhibition, active = 20 or less. The conditions noted are these: 100 µM; 7 days.

One may read the IC50 as the point on the concentration scale where inhibition reaches its midpoint. Usually IC90 stands for the concentration at which the effect reaches the 90% level.

Take `COc1ccc(-c2nnc3ccc(-c4cccc(C(C)C)c4)cn23)cc1OC`: the IC50 in experiment [1] turned out to be 40.6 µM. Also, the IC90 in experiment [2] was 86.2 µM. Also, in experiment [3], the percent growth was 2.59% (active).

In experiment [1], `CCCCCCCCCCCCCCCCOP(=O)([O-])OCC[N+](C)(C)C` gave an IC50 of 59.3 µM. The same compound showed an IC90 in experiment [2] of 90.8 µM. The percent growth in experiment [3] was -0.857% (active).

As for `O=C(Nc1nnc(-c2ccc(Cl)cc2)o1)c1cccc(C(F)(F)F)c1`, the IC50 in experiment [1] amounted to 10.6 µM. In experiment [2], this compound displayed an IC90 of 39.2 µM. For the same compound, the percent growth in experiment [3] was 3.76% (active).

For `CCOC(=O)c1c(NC(=O)c2c(F)c(F)c(F)c(F)c2F)sc(C(N)=O)c1C`, the IC50 in experiment [1] was found to be 60.5 µM. In experiment [2], this compound returned an IC90 of 92.8 µM. Also, the percent growth in experiment [3] is 1.26% (active).

Consider `Cc1ccc(NC(=O)CC2COc3ccccc3O2)cc1Cl` (stereo unspecified), for which, in experiment [1], the IC50 came to 51.9 µM. Also, the IC90 in experiment [2] stood at 91.3 µM. In addition, the percent growth in experiment [3] was 1.24% (active).

As for `O=C(Nc1ccccc1)c1ccc(-c2cc3ccncc3cc2OC2CCNCC2)s1`, the IC50 in experiment [1] is 54.3 µM. Besides, the IC90 in experiment [2] is 87.4 µM. Further, in experiment [3], the percent growth was -5% (active).

Take `O=C(c1ccc(F)cc1)N(CCNc1ccccc1)c1ccccc1`: the IC50 in experiment [1] came out at 66.8 µM. Further, the IC90 in experiment [2] was 100 µM. The percent growth in experiment [3] is 6.35% (active).

For `COc1ccc(OC(C)C(=O)Nc2ccc(Cl)cc2C)cc1` (stereo unspecified), the IC50 in experiment [1] was 26.9 µM. In experiment [2], this compound displayed an IC90 of 54.5 µM. Further, the percent growth in experiment [3] is 0.806% (active).

On to `CNCCC(Oc1ccc(C(F)(F)F)cc1)c1ccccc1` (stereo unspecified), for which the IC50 in experiment [1] is 10.1 µM. The IC90 in experiment [2] worked out at 18.6 µM. For the same compound, the percent growth in experiment [3] is 1.78% (active).

For `NCC(c1cccs1)S(=O)(=O)c1ccccc1` (stereo unspecified), the IC50 in experiment [1] came to 53.9 µM. The compound further showed an IC90 in experiment [2] of 91.8 µM. The percent growth in experiment [3] is 1.47% (active).

In the case of `CC(C)(C)C1CCC(CC2=C(O)C(=O)c3ccccc3C2=O)CC1` (stereo unspecified), the IC50 in experiment [1] came out at 66.8 µM. Further, in experiment [2], the IC90 was determined as 92.7 µM. Moreover, the percent growth in experiment [3] was -0.835% (active).

Take `O=C(Nc1nc(-c2ccccn2)cs1)c1cncn1-c1ccccc1`: in experiment [1], the IC50 worked out at 10.8 µM. For the same compound, in experiment [2], the IC90 is 40.8 µM. Besides, the percent growth in experiment [3] was 1.78% (active).

Regarding `CCCn1c(NC(=O)c2ccc3ccccc3n2)nc2ccccc21`, the IC50 in experiment [1] is 3.7 µM. The compound further gave an IC90 in experiment [2] of 9.85 µM. The percent growth in experiment [3] was -3.5% (active).

In turn, `Cc1nn(C(=O)Nc2cccc(C(F)(F)F)c2)c(C)c1Sc1ncccn1` registered a 50% inhibitory concentration (IC50) in experiment [1] of 68.5 µM. Moreover, the IC90 in experiment [2] stood at 94 µM. In experiment [3], the percent growth is 1.34% (active).

In experiment [1], `Cc1nc(-c2cccc(NCc3ccccc3)c2)[nH]c1C` came in with an IC50 of 64 µM. In experiment [2], this compound showed an IC90 of 93.6 µM. Besides, the percent growth in experiment [3] is 1.75% (active).

Turning to `c1ccc(-c2[nH]c3ccccc3c2C(c2ccccn2)N2CCCC2)cc1` (stereo unspecified), in experiment [1], the IC50 came to 34.8 µM. In experiment [2], the IC90 was 94.6 µM. Also, the percent growth in experiment [3] is 5.96% (active).

As for `O=C(Nc1ccc(N2CCNCC2)cc1)c1ccn2ncc(-c3cccc(Cl)c3)c2n1`, the IC50 in experiment [1] came out at 2.95 µM. In addition, in experiment [2], the IC90 was 4.9 µM. Besides, the percent growth in experiment [3] was 8.12% (active).

`COc1cc(NC(C)CCCN)c2ncccc2c1` (stereo unspecified): the IC50 in experiment [1] was found to be 64.5 µM. In addition, the IC90 in experiment [2] stood at 92.8 µM. The percent growth in experiment [3] was 0.211% (active).

`N=C(N)Nc1ccc(-c2ccc(-c3ccc(N=C(N)N)c(Cl)c3)o2)cc1Cl`: in experiment [1], the IC50 was found to be 61.6 µM. The IC90 in experiment [2] worked out at 88.5 µM. For the same compound, the percent growth in experiment [3] was -8.11% (active).

`c1ccc(Oc2ccc(-c3cc(N4CCOCC4)[nH]n3)cc2)cc1` gave a half-maximal inhibitory concentration (IC50) in experiment [1] of 56.9 µM. Besides, in experiment [2], the IC90 was 95.2 µM. Also, the percent growth in experiment [3] was 5.11% (active).

With `O=C(Nc1ccc(C(F)(F)F)c(C(F)(F)F)c1)c1cc(Cl)ccc1O`, in experiment [1], the IC50 stood at 1.45 µM. This compound also registered an IC90 in experiment [2] of 3.8 µM. The percent growth in experiment [3] was -2.39% (active).

In experiment [1], `c1ccc(-c2nc(NC3CCCCC3)cc(C3CC3)n2)nc1` registered an IC50 of 10.3 µM. The 90% effect concentration (IC90) in experiment [2] amounted to 18.8 µM. Further, the percent growth in experiment [3] is 2.69% (active).

For the compound `CC(=O)Nc1ccc(-c2noc(CC3CCCN(Cc4cccc(F)c4C)C3)n2)cc1` (stereo unspecified), the IC50 in experiment [1] was 66.2 µM. For the same compound, the IC90 in experiment [2] was 94.5 µM. Besides, in experiment [3], the percent growth was 1.89% (active).

In turn, `O=C1COCc2ccc(Br)cc2N1Cc1ccc(C(F)(F)F)cc1` yielded an IC50 in experiment [1] of 45 µM. The same compound yielded an IC90 in experiment [2] of 95.4 µM. Besides, in experiment [3], the percent growth was 9.1% (active).

As to `Cc1cc(C)c2cc(C(=O)NC3CCCCCCC3)[nH]c2c1`, the IC50 in experiment [1] worked out at 64.9 µM. For the same compound, the IC90 in experiment [2] came out at 94.3 µM. Besides, the percent growth in experiment [3] was 2.52% (active).

Turning to `O=C(Nc1ccc(N2CCNCC2)nc1)c1oc(-c2ccccc2)nc1C(F)(F)F`, the IC50 in experiment [1] stood at 37.9 µM. Further, the IC90 in experiment [2] was found to be 85.3 µM. The percent growth in experiment [3] was -3.61% (active).

In experiment [1], `NC(CC(=O)c1ccc(Cl)cc1Cl)C(Cl)(Cl)Cl` (stereo unspecified) showed an IC50 of 58.1 µM. In experiment [2], this compound displayed an IC90 of 95 µM. Also, the percent growth in experiment [3] was 5.11% (active).

In experiment [1], `CCc1c(C)nc(-n2nc(C)cc2NC(=O)c2ccccc2SC)[nH]c1=O` returned an IC50 of 6.75 µM. The compound also showed an IC90 in experiment [2] of 15.1 µM. For the same compound, the percent growth in experiment [3] was 2.44% (active).

Regarding `Cc1[nH]c2ccccc2c1C(c1cccs1)N1CCN(C)CC1` (stereo unspecified), the IC50 in experiment [1] was 12.7 µM. This compound also displayed an IC90 in experiment [2] of 47 µM. For the same compound, the percent growth in experiment [3] was 4.92% (active).

In the case of `CC(C)(C(=O)Nc1ccc(F)cc1)n1cc(-c2ccccc2F)cn1`, the concentration for half-maximal inhibition (IC50) in experiment [1] was found to be 56.2 µM. Also, the IC90 in experiment [2] worked out at 96.1 µM. Moreover, the percent growth in experiment [3] was 6.9% (active).

Turning to `COc1ccc(C2=NN(C3CCCCCC3)C(=O)[C@@H]3CC=CC[C@H]23)cc1OCCCCOc1ccc(-c2nn[nH]n2)cc1`, in experiment [1], the concentration for half-maximal inhibition (IC50) was 18.6 µM. Besides, the concentration for an effect of 90% (IC90) in experiment [2] is 53.5 µM. For the same compound, the percent growth in experiment [3] was -1.09% (active).

In the case of `COC(=O)C1=C(C)NC(C)=C(C(=O)OC(C)C)C1c1cccc2nonc12` (stereo unspecified), in experiment [1], the IC50 was determined as 45.1 µM. The compound further gave an IC90 in experiment [2] of 87.6 µM. Moreover, the percent growth in experiment [3] was -1.92% (active).

In the case of `FC(F)(F)c1cc(NCCc2ccccc2)nc(-c2ccccn2)n1`, the IC50 in experiment [1] was determined as 55.5 µM. The same compound yielded an IC90 in experiment [2] of 91.1 µM. Besides, in experiment [3], the percent growth is -0.699% (active).

`Cc1ccc(-c2nc(CN(Cc3ccccn3)C(C)C)cs2)o1` registered an IC50 in experiment [1] of 53.9 µM. This compound also yielded an IC90 in experiment [2] of 90 µM. Further, the percent growth in experiment [3] is 0.31% (active).

`COc1ccc(C(=N)N)cc1-c1cn(-c2ccc(C(=N)N)cc2)nn1` yielded an IC50 in experiment [1] of 56.6 µM. The IC90 in experiment [2] was determined as 89.2 µM. Moreover, the percent growth in experiment [3] was -3.41% (active).

In turn, `CN1CCC(c2cc(-c3ccncc3)c(-c3ccc(F)cc3)[nH]2)CC1` gave an IC50 in experiment [1] of 56.4 µM. Besides, in experiment [2], the IC90 stood at 91.6 µM. Moreover, the percent growth in experiment [3] was 1.72% (active).

The compound `CCN(CC)CCCCCCNc1cc(OC)cc2c(C)ccnc12` showed an IC50 in experiment [1] of 9.8 µM. In experiment [2], this compound came in with an IC90 of 17.8 µM. Also, in experiment [3], the percent growth was -1.36% (active).

For `CC(Oc1ccccc1)C(=O)Nc1nc(-c2ccccn2)cs1` (stereo unspecified), the IC50 in experiment [1] stood at 10.1 µM. This compound also registered an IC90 in experiment [2] of 18.5 µM. The percent growth in experiment [3] is 1.36% (active).

As to `CC(C)=CCC/C(C)=C\CNCCNC1C2CC3CC(C2)CC1C3` (stereo unspecified), the IC50 in experiment [1] turned out to be 10.2 µM. This compound also returned an IC90 in experiment [2] of 19.8 µM. Also, the percent growth in experiment [3] was 2.78% (active).

The compound `COc1cc(C2=NCCN2)cc2cc(-c3ccc(C4=NCCN4)cc3)oc12` registered an IC50 in experiment [1] of 48.3 µM. This compound also registered an IC90 in experiment [2] of 88.8 µM. The percent growth in experiment [3] is -1.77% (active).

For the compound `Cc1ccc2cc(C3NC(=O)c4ccccc4N3)c(Cl)nc2c1` (stereo unspecified), the percent growth in experiment [3] was 139% (inactive).

For `O=S(=O)(c1ccc(Cl)cc1)N1CCN(C(=S)NCc2ccco2)CC1`, the percent growth in experiment [3] is 151% (inactive).

In the case of `COc1ccc(-c2nn(C(C)C)c3ncnc(N)c23)cc1OC`, the percent growth in experiment [3] was 22.9% (inactive).

As for `COc1ccccc1C(C)NCC(=O)Nc1cc(C(F)(F)F)ccc1Cl` (stereo unspecified), the percent growth in experiment [3] is 28.7% (inactive).

For `O=C(N[C@H](Cc1ccccc1)C(=O)Nc1ccccc1N1CCOCC1)c1cccs1`, the percent growth in experiment [3] is 36.5% (inactive).

Consider `c1cc(C2=NCCN2)cc(-c2cc(-c3ccc(C4=NCCN4)cc3)no2)c1`, for which, in experiment [3], the percent growth is 73.8% (inactive).

The values are drawn from the supplement of paper PMC5940239.
